Bioassay records as filed in PubChem BioAssay.
An excerpt weighted towards active compounds, which were near 11% of everything screened.
VDR inh: Inhibitors of the vitamin D receptor (VDR): qHTS | AID 504847, 2011 | Vitamin D3 receptor (Homo sapiens), P11473 | Potency, µM, without a hit: max response, negative = inhibition, hits mostly inhibitors | 400,000 tested, 0.93% active | VDR-SRC2-3 peptide fluorescence polarization, 2 h; note: % is set by controls: 0 for no effect and ±100 for the full control effect
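Reagent solutions, kept cold and dark, are dispensed first; compounds are then pinned in at 23 nl, plates briefly spun, and incubated 2 h at ambient temperature. Inhibition of VDR–SRC2-3 peptide binding is read by fluorescence polarization.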
BAZ2B inh: qHTS Assay for Inhibitors of BAZ2B | Bromodomain adjacent to zinc finger domain protein 2B (Homo sapiens), Q9UIF8 | AlphaScreen BAZ2B-H3K14Ac peptide displacement | Potency, µM (titrated, usually from 114 µM), for inactives: top-dose activity change, negative = inhibition, hits mostly inhibitors | 360,000 tested, 4.4% active | AID 504333, 2011; note: % is set by controls: 0 for no effect and ±100 for the full control effect; nearly all actives have a fitted effect of over 60% in size
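Compounds, titrated to a top concentration of 110 uM, were incubated 30 min at room temperature with preformed BAZ2B/acetyl-K14 H3 peptide complex (50 nM each). Proximity signal was measured by AlphaScreen after 20 min with beads.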
JMJD2A Tudor: qHTS Assay for Inhibitors of JMJD2A-Tudor Domain | Potency, µM (doses to about 114 µM), inactives show top-dose activity change, negative = inhibition, hits mostly inhibitors | AID 504339, 2011 | AlphaScreen JMJD2A-Tudor / H3K4me3 peptide binding | 390,000 tested, 4.4% active | Lysine-specific demethylase 4A (Homo sapiens), O75164; note: % is set by controls: 0 for no effect and ±100 for the full control effect; nearly all actives have a fitted effect of over 50% in size
PLK1 PBD inh: qHTS for Inhibitors of PLK1-PDB (polo-like kinase 1 - polo-box domain): Primary Screen | AID 720504, 2013 | Serine/threonine-protein kinase PLK1 (Homo sapiens), P53350 | Potency, µM, for inactives: max response, negative = inhibition, actives largely listed as inhibitors | Plk1 PBD binding of FITC phosphopeptide, fluorescence polarization | 360,000 tested, 2.8% active; note: series mostly up to about 57 µM; % is set by controls: 0 for no effect and ±100 for the full control effect; nearly all actives have a fitted effect of over 65% in size
Target sequence (P53350 whole entry, looked up, the tested form may be a part): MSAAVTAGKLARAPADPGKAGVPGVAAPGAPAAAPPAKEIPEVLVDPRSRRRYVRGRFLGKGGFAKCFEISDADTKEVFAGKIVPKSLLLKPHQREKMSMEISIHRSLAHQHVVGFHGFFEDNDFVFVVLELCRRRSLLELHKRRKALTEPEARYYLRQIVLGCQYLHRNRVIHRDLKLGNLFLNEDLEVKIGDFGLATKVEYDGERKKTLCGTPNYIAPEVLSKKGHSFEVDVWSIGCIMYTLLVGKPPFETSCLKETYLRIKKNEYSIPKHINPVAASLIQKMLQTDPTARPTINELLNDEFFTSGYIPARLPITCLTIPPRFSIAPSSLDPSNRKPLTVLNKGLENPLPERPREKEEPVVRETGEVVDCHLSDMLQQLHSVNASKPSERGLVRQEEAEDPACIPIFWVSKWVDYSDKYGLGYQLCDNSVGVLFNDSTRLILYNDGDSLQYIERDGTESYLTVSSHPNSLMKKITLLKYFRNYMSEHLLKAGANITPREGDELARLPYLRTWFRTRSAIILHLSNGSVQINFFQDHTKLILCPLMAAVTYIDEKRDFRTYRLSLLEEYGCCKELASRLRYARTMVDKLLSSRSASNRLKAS
G9a block: qHTS Assay for Inhibitors of Histone Lysine Methyltransferase G9a. G9a H3K9 monomethylation, AlphaScreen, 2 h. AID 504332, 2011. 350,000 tested, 8.8% active. Potency, µM (series often up to 102 µM), inactives show at the highest dose activity, negative = inhibition, usual class: inhibitors; note: % is set by controls: 0 for no effect and ±100 for the full control effect; nearly all actives have a fitted effect of over 75% in size
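Methyltransferase reactions run at room temperature for 2 h (20 nM enzyme, 500 nM biotin-H3K9 peptide, 20 uM SAM) after a 15 min compound preincubation; product detected by AlphaScreen beads and anti-H3K9me1 antibody.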
HP1b binding inh: HTS for Inhibitors of HP1-beta Chromodomain Interactions with Methylated Histone Tails; AlphaScreen HP1-beta / biotin-H3K9me3 peptide binding; Potency, µM (series often up to 114 µM), for inactives: top-dose activity change, negative = inhibition, actives largely listed as inhibitors; 390,000 tested, 0.56% active; AID 540317, 2011; note: nearly all actives have a fitted effect of over 70% in size
Target sequence (P83916 whole entry, looked up): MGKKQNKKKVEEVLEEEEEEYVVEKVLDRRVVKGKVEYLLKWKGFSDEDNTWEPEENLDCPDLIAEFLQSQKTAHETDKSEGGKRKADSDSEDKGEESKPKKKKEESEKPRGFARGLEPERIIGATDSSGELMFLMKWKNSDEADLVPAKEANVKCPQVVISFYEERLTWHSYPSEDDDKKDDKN
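AlphaScreen: HP1-beta (50 nM) preformed 30 min with biotin-H3(1-18)K9me3 peptide (50 nM) in PBS pH 7.4, 0.01% Tween-20. Compound added for 30 min at RT, then streptavidin donor/nickel chelate acceptor beads (10 ug/mL) for 30 min.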
Active calls of the source: *; ? = inconclusive; . = not tested or not shown; ! = not confirmed by another sample; [ ] = another dose, or the depositor's remark. Calls come from the whole dose curve; as a rule, active = well fitted curve in the direction sought with a large enough effect; inconclusive = small, poorly fitted or top-dose-only effect, or another doubt; inactive = no such curve, though single readings can be large; an effect the other way counts as inactive or inconclusive. Potency is the fitted concentration of half-maximal effect.

SMILES | VDR inh | BAZ2B inh | JMJD2A Tudor | PLK1 PBD inh | G9a block | HP1b binding inh
COc1ccc(C(=O)NCCS(=O)(=O)N2CCc3ccccc3C2)cc1OC | -2.7% | -1.3% | 6.5% | 4.2% | -7.6%[0.501 µM] | 34.3%
O=C(Cc1ccccc1)Nc1ccc(S(=O)(=O)N2CCCC2)cc1 | -0.8% | -5.9% | -2.1% | -7.9% | -37.8% | 1.7%
CN(C)c1ccc(N=Nc2nc3ccccc3n2C)cc1 | -19.7% | 2.82µM* | 10µM* | 2.5% | ? | 14.1µM*
Cc1cc2cc(C=C(C#N)C#N)c(Cl)nc2cc1C | 50.1µM* | -31.7% | -25.7% | ? | -11.8%[59 µM] | 8.5%
S=c1[nH]nc(CN2CCCCC2)n1Cc1ccccc1 | -19.2% | -22.8% | 12.6µM* | -20.1% | 22.4µM* | 20.7%
NS(=O)(=O)c1ccc(CNC(=O)CNC(=O)Cc2ccccc2)cc1 | -16.4% | 2.4% | -3.9% | -4.9% | -8.1% | 19.5%
CNC(=S)N/N=C/c1ccc(-c2ccc(Cl)c([N+](=O)[O-])c2)o1 | 6.3% | 79.4µM* | -25.4% | -21.4% | . | 10.2%
O=C(CCC1CCCN(C(=O)CC2=CCCCC2)C1)N1CCN(c2ccccn2)CC1 (configuration not stated) | 79.4µM* | -3.4% | 14.1µM* | 8.44µM* | 13.7% | -16.5%
CC(C)NC(=O)c1onc(CSc2ccc(F)c(F)c2)c1C(=O)O | -19.3% | ? | 79.4µM* | 23.8µM* | 50.9%[0.501 µM] | 21.6%
O=C(NCc1ccc2[nH]c3c(c2c1)CCCC3)c1ccc(S(=O)(=O)N2CCOCC2)cc1 | 5.4% | ? | -35.2% | -9.9% | 39.8µM* | -6.8%
O=C(NCc1ccc(F)cc1)c1ccc(CS(=O)Cc2ccccc2Cl)o1 (configuration not stated) | -2.6% | -3.0% | -6.5% | -9.2% | 32.6% | 25.7%
COc1ccc(C2N(c3cc(C)on3)C(=O)C3CCCN32)cc1OC (configuration not stated) | 1.6% | ? | 20µM* | -14.6% | ? | -16.8%
O=C(C1=C[C@H](c2csc3ccccc23)C[C@H](OCCCCO)O1)N1CCN(Cc2ccccc2)CC1 | -10.9% | 50.1µM* | ? | 8.5% | ? | 5.3%
S=C(NCc1ccco1)Nc1ccc(N2CCOCC2)cc1 | ? | -6.4% | -24.5%[57.1 µM] | 26.7µM* | ? | -14.3%
COc1ccc(OC)c(NS(=O)(=O)c2ccc(NC(C)=O)cc2)c1 | 8.9% | 1.3% | 2.2% | -4.1% | 22.2%[59 µM] | 32.9%
Cc1cccc(N2C(=O)CC(Sc3nccc(C)n3)C2=O)c1 (configuration not stated) | -5.1% | 11.3% | -11.2% | -15.6% | ? | 47.7%
COc1ccc(CCNC(=O)C(NS(=O)(=O)c2ccc3c(c2)CCN3C(C)=O)C(C)C)cc1OC (configuration not stated) | . | -19.0% | . | . | 39.8µM* | .
CC(C)(C)OC(=O)N[C@@H](Cc1ccccc1)c1nnc(S(=O)(=O)Cc2ccccc2)o1 | . | -28.4% | . | . | 11.2µM* | .
COc1cc(CCC(=O)NCc2ccc3c(c2)CCN3C(=O)c2ccc(F)cc2)cc(OC)c1OC | 25.0% | -2.7% | -14.0% | . | 3.6%[59 µM] | 40.0%
CCN(CCCNS(=O)(=O)c1ccc2c(c1)CCN2C(C)=O)c1cccc(C)c1 | 4.6% | ? | 22.4µM* | -11.8% | ? | -20.0%
CC(=O)c1ccc2c(c1)N(CCCN1CCN(CCO)CC1)c1ccccc1S2 | -14.8% | . | . | . | ? | .
COc1ccccc1NC(=O)c1ccc(S(=O)(=O)NCc2ccco2)cc1 | 8.3% | -37.4% | -28.2% | -5.3% | -16.9% | 26.7%
CCN(CC)CCCN=C1N[C@@H](c2ccccc2)C(C(=O)OC)=C(C)N1CC | 5.2% | 79.4µM* | 31.6µM* | -0.5% | 39.8µM*! | 15.6%
COc1ccc(Br)cc1CN1CCSCC1 | 10.0% | ? | 3.55µM* | -6.8% | 44.7µM* | 56.2µM*
CCc1noc(C)c1C(=O)NNC(=O)c1cc(OC)cc(OC)c1 | 0.4% | 2.3% | 5.7% | 2.8% | -24.8%[2.33 µM] | 45.1%
SMILES | VDR inh | BAZ2B inh | JMJD2A Tudor | PLK1 PBD inh | G9a block | HP1b binding inh
O=C(Nc1ccc(N2CCCC2)cc1)c1cc([N+](=O)[O-])ccc1N1CCOCC1 | -6.3% | ? | 44.7µM* | -12.3% | . | ?
COc1ccc(CNC(=O)CCc2nnc3ccc(NCCCN4CCCC4=O)nn23)cc1 | -1.0% | -4.9%[57.1 µM] | -8.3% | 0.8% | 4.7% | 41.5%
COc1cc(CSc2ncc(CO)n2Cc2ccc(C)cc2)cc(OC)c1 | 21.4% | ? | ? | . | -32.7%[59 µM] | -15.0%[57 µM]
O=C(NC(=S)Nc1ccc(CN2CCOCC2)cc1)c1ccc2c(c1)OCCO2 | 4.5% | ? | ? | -12.2% | 44.7µM* | ?
COCCNC(=O)CCC1CCN(Cc2cccc(-c3ccc(C)o3)c2)CC1 | -11.3% | -10.2% | -23.4% | -5.2% | 22.4µM* | 22.0%
Cc1[nH]c2ccc(Br)cc2c1CCNC(=O)c1cc2ccccc2oc1=O | -3.8% | -8.5% | -16.0% | . | -2.7%[59 µM] | 13.3%
Cc1ccccc1NC(=O)c1cccc(NC(=O)c2c(C(=O)O)cccc2[N+](=O)[O-])c1 | 16.8% | . | 0.0% | -5.7% | . | 23.4%
COc1ccc(Nc2ccnc3ccccc23)cc1 | -1.3% | -8.3% | -11.5% | -1.2% | -38.3%[59 µM] | 34.6%
Cc1cc(NC(=O)CSc2nnc3c(C)cc4cc(C)c(C)cc4n23)no1 | -15.9% | 2.3% | -13.5% | -0.8% | 14.1% | 33.0%
COc1ccc(C(C)C)cc1S(=O)(=O)NCc1ccccn1 | -5.5% | -4.0% | 2.24µM* | -11.5% | 9.9%[12.7 µM] | 10.1%
CC(C)(C)c1ccc(S(=O)(=O)c2cnc(SCC(=O)Nc3ccc(F)c(Cl)c3)[nH]c2=O)cc1 | ? | -31.2% | ? | . | -19.5%[59 µM] | 19.6%
CC(C)C1C(=O)N(Cc2cn(CCC3OCCCO3)nn2)CCS(=O)(=O)N1Cc1ccc(-c2ccc(Cl)c(Cl)c2)cc1 (configuration not stated) | . | . | . | -13.5% | . | .
O=C(Oc1coc(CSc2ncccn2)cc1=O)c1cccc([N+](=O)[O-])c1 | -9.5% | -38.8% | -22.4% | ? | 56.2µM* | 41.5%
CCCC(=Nc1ccccc1OC)C1=C(O)CC(c2ccccc2)CC1=O (configuration not stated) | 15.9% | -37.7% | -6.3% | 6.1% | ? | 22.4%
CCOc1cc(/C=N\n2nnnc2N)ccc1O | -23.7% | 3.9% | -12.8% | -16.8% | -48.0% | ?
COc1ccc(CCN(C)CCC(=O)Nc2ccc(C)cc2)cc1OC | -5.3% | 3.1% | -27.9% | -9.3% | -49.7%[59 µM] | 17.3%
Cc1cc(C)cc(-n2cc(C(=O)O)c(=O)cc2C)c1 | 2.2% | 79.4µM* | -5.6% | 1.6% | 28.2µM* | 7.6%
COc1cccc(NS(=O)(=O)c2ccc3c(c2)CCN3C(C)=O)c1 | -8.7% | -0.6% | -5.4% | 3.4% | 46.1% | 28.2%
O=C1c2c(-c3ccc(Br)cc3)noc2CCN1Cc1cn(Cc2ccccc2)nn1 | . | . | . | -5.9% | . | .
